Results published in PubChem BioAssay (NCATS).
Results filed as inconclusive are left out. Calls of active or inactive are those of the source. The call rests on the fitted dose curve; in most records, active means well fitted curve in the direction sought with a large enough effect; inconclusive means small, poorly fitted or top-dose-only effect, or another doubt; inactive means no such curve, though single readings can be large; an effect the other way counts as inactive or inconclusive.

How the values were obtained:
[1] = Quantitative High-Throughput drug screen in 47 multiple myeloma cell lines against the NCATS MIPE library collection: ARD_JJKsccE7 cell viability assay (AID 1918929)
Outline: (§1)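 Luminescent ATP measurement with CellTiter-Glo gives viability, scaled between DMSO-only wells (100%) and media-only wells (0%). Cells, 500 per well, faced library compounds for 48 hours at 37C.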

[2] = Quantitative High-Throughput drug screen in 47 multiple myeloma cell lines against the NCATS MIPE library collection: Karpas620_DSMZ cell viability assay (AID 1918959); further: nearly all actives have a fitted effect of over 30% in size
Outline: as §1

[3] = Quantitative High-Throughput drug screen in 47 multiple myeloma cell lines against the NCATS MIPE library collection: KMM1_JCRB cell viability assay (AID 1918960); further: nearly all actives have a fitted effect of over 30% in size
Outline: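 Myeloma cells at 500 per well in 1536-well format treated with MIPE 4.0 library by pin transfer for 48 h at 37C, 5% CO2. Viability from ATP luminescence (CellTiter-Glo), normalized to DMSO (100%) and media-only (0%) wells.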

[4] = Quantitative High-Throughput drug screen in 47 multiple myeloma cell lines against the NCATS MIPE library collection: JIM3_ECACC cell viability assay (AID 1918963; further: nearly all actives have a fitted effect of over 35% in size)
Outline: as §1

[5] = Quantitative High-Throughput drug screen in 47 multiple myeloma cell lines against the NCATS MIPE library collection: JIM1_ECACC cell viability assay (AID 1918964)
Outline: as §1

[6] = Quantitative High-Throughput drug screen in 47 multiple myeloma cell lines against the NCATS MIPE library collection: JJN3_DSMZ cell viability assay (AID 1918966; further: nearly all actives have a fitted effect of over 50% in size)
Outline: as §1

[7] = Quantitative High-Throughput drug screen in 47 multiple myeloma cell lines against the NCATS MIPE library collection: H1112_PLB cell viability assay (AID 1918967; further: nearly all actives have a fitted effect of over 30% in size)
Outline: as §1

[8] = Quantitative High-Throughput drug screen in 47 multiple myeloma cell lines against the NCATS MIPE library collection: Karpas25_ECACC cell viability assay (AID 1918968; further: nearly all actives have a fitted effect of over 35% in size)
Outline: as §1

[9] = Quantitative High-Throughput drug screen in 47 multiple myeloma cell lines against the NCATS MIPE library collection: KMS12BM_JCRB cell viability assay (AID 1918971); further: nearly all actives have a fitted effect of over 35% in size
Outline: (§2)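 Steps: seed 500 cells per well; pin-transfer MIPE 4.0 library; incubate 48 h at 37C, 5% CO2, humidified; add CellTiter-Glo, 5 min room temperature; read luminescence.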

[10] = Quantitative High-Throughput drug screen in 47 multiple myeloma cell lines against the NCATS MIPE library collection: KMS12PE_JCRB cell viability assay (AID 1918972); further: nearly all actives have a fitted effect of over 30% in size
Outline: as §2

[11] = Quantitative High-Throughput drug screen in 47 multiple myeloma cell lines against the NCATS MIPE library collection: KMS26_JCRB cell viability assay (AID 1918975); further: nearly all actives have a fitted effect of over 45% in size
Outline: as §2

[12] = Quantitative High-Throughput drug screen in 47 multiple myeloma cell lines against the NCATS MIPE library collection: MOLP8_DSMZ cell viability assay (AID 1918977); further: nearly all actives have a fitted effect of over 45% in size
Outline: (§3)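 Inhibition of viability over 48 h was scored by ATP content (CellTiter-Glo) in 500-cell wells. Zero and full viability were defined by media-only and DMSO-only wells.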

[13] = Quantitative High-Throughput drug screen in 47 multiple myeloma cell lines against the NCATS MIPE library collection: NCIH929_DSMZ cell viability assay (AID 1918978); further: nearly all actives have a fitted effect of over 35% in size
Outline: as §3

[14] = Quantitative High-Throughput drug screen in 47 multiple myeloma cell lines against the NCATS MIPE library collection: INA6_PLB cell viability assay (AID 1918965; further: nearly all actives have a fitted effect of over 55% in size)
Outline: as §2

[15] = Quantitative High-Throughput drug screen in 47 multiple myeloma cell lines against the NCATS MIPE library collection: KMS27_JCRB cell viability assay (AID 1918970); conditions: KMS27 myeloma cells, CellTiter-Glo ATP viability, 48 h; viability (% of DMSO): at 45.8 µM (top of the series); further: nearly all actives have a fitted effect of over 30% in size
Outline: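 Myeloma cells (500 per well) were exposed to MIPE 4.0 compounds for 48 h at 37 °C, 5% CO2; viability was read as ATP luminescence with CellTiter-Glo, normalized to DMSO-only (100%) and media-only (0%) wells.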

[16] = Quantitative High-Throughput drug screen in 47 multiple myeloma cell lines against the NCATS MIPE library collection: MMM1_PLB cell viability assay (AID 1918976); further: nearly all actives have a fitted effect of over 35% in size
Outline: as §3

[17] = Quantitative High-Throughput drug screen in 47 multiple myeloma cell lines against the NCATS MIPE library collection: Karpas417_ECACC cell viability assay (AID 1918961); conditions: Karpas417 myeloma viability, CellTiter-Glo ATP luminescence, 48 h; viability (% of DMSO): at 45.8 µM (top of the series)
Outline: as §2

[18] = Quantitative High-Throughput drug screen in 47 multiple myeloma cell lines against the NCATS MIPE library collection: KHM11_PLB cell viability assay (AID 1918962); further: nearly all actives have a fitted effect of over 35% in size
Outline: as §1

[19] = Quantitative High-Throughput drug screen in 47 multiple myeloma cell lines against the NCATS MIPE library collection: KMS20_JCRB cell viability assay (AID 1918973); further: nearly all actives have a fitted effect of over 45% in size
Outline: as §1

[20] = Quantitative High-Throughput drug screen in 47 multiple myeloma cell lines against the NCATS MIPE library collection: KMS21BM_JCRB cell viability assay (AID 1918974); conditions: ATP luminescence, 48 h; viability: at 45.8 µM (top of the series)
Outline: as §1

Measured: Potency
Potency means the concentration at half of the fitted maximal effect.

Cc1cc(Nc2ncc3c(n2)N(C)C(=O)N(c2cc(NC(=O)c4cccc(C(F)(F)F)c4)ccc2C)C3)n(C)n1
active: [1] 0.935 µM | [2] 1.48 µM | [3] 1.18 µM | [4] 2.64 µM | [5] 0.118 µM | [6] 1.32 µM | [7] 2.64 µM | [8] 0.372 µM | [9] 0.526 µM | [10] 1.05 µM | [11] 5.9 µM | [12] 0.296 µM | [13] 1.05 µM

C=CC[C@@H]1C=C(C)C[C@H](C)C[C@H](OC)[C@H]2O[C@@](O)(C(=O)C(=O)N3CCCC[C@H]3C(=O)O[C@H](C(C)=C[C@@H]3CC[C@H](O)[C@H](OC)C3)[C@@H](C)[C@@H](O)CC1=O)[C@@H](C)C[C@@H]2OC
active: [1] 2.09 µM | [2] 1.48 µM | [3] 2.09 µM | [4] 3.72 µM | [5] 1.18 µM | [14] 0.935 µM | [6] 0.662 µM | [7] 3.32 µM | [8] 2.96 µM | [15] 0.743 µM | [9] 1.48 µM | [10] 1.87 µM | [11] 0.935 µM | [16] 3.32 µM | [12] 1.32 µM | [13] 3.32 µM

Cc1ccc2nc(NCCN)c3ncc(C)n3c2c1
active: [1] 9.35 µM | [3] 7.43 µM | [17] 8.33 µM | [18] 2.64 µM | [4] 8.33 µM | [5] 3.32 µM | [14] 5.9 µM | [6] 1.66 µM | [7] 4.69 µM | [8] 9.35 µM | [15] 6.62 µM | [9] 3.72 µM | [10] 9.35 µM | [19] 6.62 µM | [11] 2.64 µM | [16] 2.64 µM | [13] 5.9 µM

COC(=O)C1C2CC3c4[nH]c5cc(OC)ccc5c4CCN3CC2CC(OC(=O)c2cc(OC)c(OC)c(OC)c2)C1OC (centres undefined)
active: [1] 20.9 µM | [2] 23.5 µM | [3] 20.9 µM | [4] 26.4 µM | [7] 16.6 µM | [8] 23.5 µM | [10] 18.7 µM | [16] 20.9 µM
inactive: [11]

Cn1c(Nc2ccc(C(F)(F)F)cc2)nc2cc(Oc3ccnc(-c4ncc(C(F)(F)F)[nH]4)c3)ccc21
active: [1] 16.6 µM | [3] 16.6 µM | [17] 4.18 µM | [18] 18.7 µM | [4] 18.7 µM | [5] 9.35 µM | [14] 20.9 µM | [6] 16.6 µM | [7] 8.33 µM | [8] 3.72 µM | [15] 14.8 µM | [10] 5.26 µM | [19] 11.8 µM | [20] 5.9 µM
